Data taken from PubChem BioAssay AID720541 (National Center for Advancing Translational Sciences (NCATS), 2013).
About 420 (32%) of roughly 1,300 compounds were called active. Roughly 32% stayed inconclusive and do not appear here. The call rests on the fitted dose curve; in most records, active means well fitted inhibition curve with a large enough effect; inconclusive means small, poorly fitted or top-dose-only effect; inactive means no such curve, though single readings can be large or run the other way. Some of the results follow. A call without a number means that no potency is given here.

target: C-terminal-binding protein 1 (Homo sapiens) (UniProt Q13363); assay: qHTS for Inhibitors of the Phosphatase Activity of Eya2: Carboxyl-terminal binding protein (CtBP) Counterscreen for Cherry-picked Compounds; conditions: purified protein-protein binding, AlphaScreen, 3 h; series mostly up to 46.1 µM; further: nearly all actives have a fitted effect of over 65% in size
Method in brief: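 Cherry-picked compounds (final 2.5 nM–46 uM) were incubated 2 h at RT with 25 nM CtBP-6xHIS and 25 nM GST-E1A. Alpha beads (20 ug/mL) were then added for 1 h, light-protected; DMSO and E1A peptide inhibitor wells set the normalization.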
Potency means the concentration at half of the fitted maximal effect.

Compound	Potency
Cc1nnc2sc(SCC(=O)Nc3ccc(Br)cc3)nn2c1=O	2.13 µM (active)
Cn1c(-c2cc(Cl)ccc2O)nc2c1c(=O)[nH]c(=O)n2Cc1ccccc1	inactive
COC(=O)c1sc2cc(C(F)(F)F)cnc2c1-c1cccnc1	inactive
COc1ccc(Cc2nc3c4c(ncn3n2)Oc2ccc3ccccc3c2C4c2ccc(OC)c(OC)c2)cc1 (centres undefined)	inactive
Cc1ccc(NC(=S)N2CCc3[nH]c4ccccc4c3C2)cc1	inactive
CC(=O)Nc1ccc(S(=O)(=O)Nc2cccc3cccnc23)cc1	4.26 µM (active)
CC1CCCCC1NC(=O)COC(=O)c1c2c(nc3ccccc13)/C(=C\c1ccco1)CC2 (centres undefined)	inactive
O=C(CCCl)Nc1cccc2cccnc12	8.49 µM (active)
CCN(CC)C(=O)CC(c1ccc(OC)cc1)c1c(OC)cc(OC)c2ccc(=O)oc12 (centres undefined)	inactive
O=c1[nH]c(=O)n(C2C[C@H](O)[C@@H](CO)O2)cc1C(F)(F)F (some centres undefined)	inactive
O=C(CSc1ncn[nH]1)N1N=C(c2ccc(Cl)cc2)CC1c1ccco1 (centres undefined)	inactive
CC1Cc2ccccc2N1NC(=O)c1ccc(Cl)c(S(N)(=O)=O)c1 (centres undefined)	inactive
N#C/C(=C\c1ccc(-c2ccc(C(=O)O)cc2)o1)C(=O)Nc1ccc(F)cc1	7.57 µM (active)
COc1ccc(/C=C/C(=O)Nc2ccc3nc4n(c(=O)c3c2)CCCC4)cc1	inactive
O=C(Nc1ccc2nc(-c3ccco3)c(-c3ccco3)nc2c1)N1CCCC1	16.9 µM (active)
COc1ccc(-n2nc(C)cc2Nc2ccccc2C(=O)O)cc1	7.57 µM (active)
COc1ccc(Cl)cc1NC(=O)CCCn1c(=O)c2cccn2c2cccnc21	inactive
CN(C)c1ccc(/C=C2\C=Cc3ccccc32)c(Cl)c1	8.49 µM (active)
CC(C)c1ccc2oc(-c3ccc(NC(=O)c4ncn[nH]4)cc3)nc2c1	12 µM (active)
O=C(CN1C(=O)c2ccccc2C1=O)Nc1nc(-c2cccc([N+](=O)[O-])c2)cs1	inactive
O=C(O)c1ccc2c(c1)C(=O)N(c1ccc(/C=C/C(=O)c3ccccc3)cc1)C2=O	inactive
COCC(C)n1c(-c2ccc3c(c2)NC(=O)CO3)csc1=Nc1ccc(OC(F)F)cc1 (centres undefined)	inactive
CN(C)c1ccc(C=C2C=Cc3ccccc32)cc1	7.57 µM (active)
CCn1c(SCC(=O)N2CCN(c3ccccc3)CC2)nc2c(c1=O)SC(C)C2 (centres undefined)	inactive
CC1CCCN(c2ccc3nc4ccccc4c(=O)n3n2)C1 (centres undefined)	7.57 µM (active)

Compound	Potency
O=c1nc(-c2ccccc2)c2cc(Cl)ccc2[nH]1	13.5 µM (active)
CCN1CCN(c2nn3c(=O)c4ccccc4nc3c3ccccc23)CC1	9.53 µM (active)
COc1cc(C=NO)nc(-c2ccccn2)c1	1.07 µM (active)
Cc1ccc2cc(NC(=O)CC(CC(=O)O)c3ccccc3)ccc2n1 (centres undefined)	15.1 µM (active)
Cc1csc(NC(=O)CSc2sc3c(O)cc(=O)[nH]c3c2C#N)n1	12 µM (active)
Cn1nc(C(=O)Nc2nc3ccccc3[nH]2)c2ccccc2c1=O	10.7 µM (active)
CC(=O)Nc1ccc(OC(=O)c2cc3cc(Br)ccc3oc2=O)cc1	6.75 µM (active)
Cc1ccc(OCC(=O)Nc2cc(NC(=O)COc3ccc(C)c(C)c3)cc(C(=O)O)c2)cc1C	inactive
O=c1cc2ncc(-n3cc([N+](=O)[O-])cn3)cn2[nH]1	inactive
COc1ccc(Nc2nc(-c3c(C)nc4ncccn34)cs2)cc1	2.69 µM (active)
C[C@](N)(Cc1ccc(O)c(O)c1)C(=O)O	inactive
OCCN(Cc1cccnc1)Cc1ccccn1	5.36 µM (active)
CS(=O)(=O)c1ccc(C(=O)Nc2nc(-c3ccco3)c(-c3ccco3)s2)cc1	13.5 µM (active)
CCC(=O)c1cn(CC(=O)Nc2c(C)cccc2C)c2ccccc12	inactive
Cc1cc(NC(=O)CSc2nnc(Nc3ccccc3F)s2)no1	inactive
COC(=O)C(Sc1ccc(Cl)cc1)C1SC(=S)N(Cc2ccccc2)C1=O (centres undefined)	inactive
O=C(CSc1ccc(-c2ccccn2)nn1)Nc1cccc(F)c1	inactive
COc1ccc(-c2csc(-c3ccc(C(=O)O)cc3)n2)cc1	inactive
Cn1cc(SCC(=O)Nc2ccc3c(c2)OCCO3)c2ccccc21	inactive
O=C(Cc1ccccc1F)Nc1cccc(S(=O)(=O)N2CCCCC2)c1	inactive
O=C(C1=C[C@H](c2ccccc2)C[C@H](OCc2ccc(CO)cc2)O1)N1CCN(Cc2ccccc2)CC1	inactive
Oc1c(Cl)cc(CN2CCOCC2)c2cccnc12	0.601 µM (active)
Cn1ccc2c(N3CCCC3)cc3c(c21)C1CCC3C1 (centres undefined)	15.1 µM (active)
O=C(Oc1ccc(Cl)c2cccnc12)C12CC3CC(CC(C3)C1)C2	inactive
CNc1cccc2c1C(=O)c1ccccc1C2=O	2.39 µM (active)

Compound	Potency
CC(=O)Nc1ccc(S(=O)(=O)NC2=C(N3CCN(Cc4ccccc4)CC3)C(=O)c3ccccc3C2=O)cc1	16.9 µM (active)
CSc1cccc(NC(=O)CCCOc2cc(=O)n(C)c3ccccc23)c1	inactive
N#C/C(=C\c1ccc(OC(=O)c2ccc(Br)s2)cc1)c1nc2ccccc2[nH]1	inactive
Cn1c(=O)cc2c3c(c(N4CCCCC4)ccc31)C(=O)c1ccccc1-2	3.79 µM (active)
CC(=O)Oc1ccc(N2C(=O)c3cccc4c([N+](=O)[O-])ccc(c34)C2=O)cc1	inactive
CC(=O)Nc1ccc(S(=O)(=O)Nc2ccc(N3CCCCC3)cc2)cc1	8.49 µM (active)
COc1cccc(-c2nnc(SCC(=O)Nc3cc(C)on3)o2)c1	12 µM (active)
NC(=O)c1nn2c(C(F)(F)F)cc(-c3ccccc3)nc2c1Br	10.7 µM (active)
Cc1ccc(C(=O)Oc2ccc(C(=O)COC(=O)c3cnccn3)cc2)cc1	inactive
COc1ccc(CNC(=O)C2CCN(S(=O)(=O)c3ccc4nc5c(c(C(=O)O)c4c3)CCCC5)CC2)cc1	12 µM (active)
CS(=O)(=O)n1nc(OC(=O)c2cccs2)cc1N	inactive
Cc1nc(C)c(-c2csc(Nc3ccc(O)c(C(=O)O)c3)n2)s1	15.1 µM (active)
CCOc1ccc(Br)cc1S(=O)(=O)NC1CC(C)(C)NC(C)(C)C1	inactive
COc1ccc(-c2cn3c(C)c(C(=O)NCc4ccc5c(c4)OCO5)sc3n2)cc1	inactive
COc1ccc2nc(NC(=S)NC(=O)c3ccco3)sc2c1	inactive
O=S(=O)(O)c1ccc2c(N=Nc3ccc(S(=O)(=O)O)c4ccccc34)c(O)c(S(=O)(=O)O)cc2c1	9.53 µM (active)
CC(Oc1ccc(F)cc1)C(=O)Nc1cc(S(=O)(=O)N2CCCCC2)ccc1N1CCN(C)CC1 (centres undefined)	inactive
COc1ccc(C(=O)Nc2cc(OC)c(NC(=O)Nc3ccccc3)cc2OC)cc1	inactive
O=C(CSc1ccc(-c2ccccn2)nn1)N1CCCCC1	7.57 µM (active)
CCn1c(C)cc(/C=C2/SC(=O)N(C(C)C(=O)OC)C2=O)c1C (centres undefined)	inactive
O=C(O)c1ccc(N/N=C/c2cc3cc4c(cc3nc2Cl)OCCO4)cc1	inactive
COCCN(Cc1cc2cc3c(cc2nc1Cl)OCO3)C(=O)Nc1ccc(OC)cc1	inactive
CC1CCN(C2=C(NS(=O)(=O)c3ccc(Br)cc3)C(=O)c3ccccc3C2=O)CC1	5.36 µM (active)
CCOc1ccc2ccccc2c1C(=O)N[C@@H]1C(=O)N2[C@@H]1SC(C)(C)[C@@H]2C(=O)O	inactive
COc1ccc(NC(=O)/C(C#N)=C/c2ccc(-c3ccc(Cl)c(C(=O)O)c3)o2)cc1	19 µM (active)

Compound	Potency
CCOc1ccc(Nc2nc(N)nc(CN(C)C3CCCCC3)n2)cc1	inactive
Cc1c(CCC(=O)NCCCCCC(=O)O)c(=O)oc2cc3occ(-c4ccccc4)c3cc12	8.49 µM (active)
CCOC(=O)/C(C#N)=C/c1ccc(OC(=O)c2ccccn2)cc1	7.57 µM (active)
O=C(c1cccc(S(=O)(=O)Nc2ccccc2Cl)c1)N1CCN(c2ccccc2O)CC1	15.1 µM (active)
O=C(CCS(=O)(=O)c1ccc(F)cc1)Nc1nc(-c2ccccn2)cs1	8.49 µM (active)
CN(C)c1ccc(/C=C2\C=Cc3cc(N)ccc32)cc1	7.57 µM (active)
Cc1ccc(-n2[nH]c(C)c(C=Nc3ccc(S(=O)(=O)Nc4nccs4)cc3)c2=O)cc1C	7.57 µM (active)
CCCc1nc(N2CCN(C)CC2)c2sc(=S)n(-c3ccccc3)c2n1	inactive
O=C(/C=C/c1ccco1)Oc1cccc2cccnc12	4.26 µM (active)
CN(C1=C(N2CCCCC2)C(=O)c2ccccc2C1=O)c1ccccc1	1.9 µM (active)
Cc1cccc(C)c1OCc1cc(C(=O)N2CCN(c3ccccc3)CC2C)no1 (centres undefined)	inactive
Cc1cc(C)n2nc(C(=O)NC3CCCc4ccccc43)nc2n1 (centres undefined)	inactive
Nc1c(N=Nc2ccc([N+](=O)[O-])cc2)c(S(=O)(=O)O)cc2cc(S(=O)(=O)O)c(/C=C/c3ccccc3)c(O)c12	7.57 µM (active)
O=S(=O)(c1ccc(Cl)cc1)N1CCOCC1	inactive
O=S(=O)(Nc1cccc(-c2cn3cccnc3n2)c1)c1ccccc1	4.26 µM (active)
O=C(Nc1nc2c(F)cc(F)cc2s1)c1ccc([N+](=O)[O-])o1	inactive
COc1cccc(NC(=O)c2ccc3c(c2)CCN3S(C)(=O)=O)c1	inactive
O=C(OCC(=O)c1ccc(Cl)cc1Cl)c1ccccn1	12 µM (active)
COc1ccc(N(CC(=O)Nc2cccc(C(C)=O)c2)S(=O)(=O)c2ccc(NC(C)=O)cc2)cc1	inactive
COc1ccc(-n2c(CN3CCN(c4ccccc4OC)CC3)nc3ccc([N+](=O)[O-])cc3c2=O)c(OC)c1	inactive
N#Cc1ccc(CSc2nnc(-c3c[nH]c4ccccc34)n2-c2ccccc2)cc1	inactive
O=C(/C=C/c1ccccc1)Oc1ccc(C(=S)N2CCOCC2)cc1	0.239 µM (active)
CCc1ccc2nc(N(CCN(C)C)C(=O)c3ccc4ncsc4c3)sc2c1	inactive
COc1cc(OC)c(NC(=O)CN(C)S(=O)(=O)c2ccc(-c3ccc(=O)[nH]n3)s2)cc1Cl	6.01 µM (active)
